Test results as given in article PMC4336329 (PLoS ONE, 2015).
Screen size: about 310,000 compounds; about 14,000 (4.5%) showed an effect of 50% or more. The effect is printed as a negative number. Only a selection was taken, and strong results are over-represented in it overall.

target: human ether-à-go-go-related gene (hERG) potassium channel (human, UniProt Q12809); assay: primary screen, population patch clamp on CHO cells stably expressing hERG; higher = less effect of the substance
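Also: peak tail current of the secondary pulse compared with the same well before compound.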

human ether-à-go-go-related gene (hERG) potassium channel, sequence (Q12809 whole entry, looked up): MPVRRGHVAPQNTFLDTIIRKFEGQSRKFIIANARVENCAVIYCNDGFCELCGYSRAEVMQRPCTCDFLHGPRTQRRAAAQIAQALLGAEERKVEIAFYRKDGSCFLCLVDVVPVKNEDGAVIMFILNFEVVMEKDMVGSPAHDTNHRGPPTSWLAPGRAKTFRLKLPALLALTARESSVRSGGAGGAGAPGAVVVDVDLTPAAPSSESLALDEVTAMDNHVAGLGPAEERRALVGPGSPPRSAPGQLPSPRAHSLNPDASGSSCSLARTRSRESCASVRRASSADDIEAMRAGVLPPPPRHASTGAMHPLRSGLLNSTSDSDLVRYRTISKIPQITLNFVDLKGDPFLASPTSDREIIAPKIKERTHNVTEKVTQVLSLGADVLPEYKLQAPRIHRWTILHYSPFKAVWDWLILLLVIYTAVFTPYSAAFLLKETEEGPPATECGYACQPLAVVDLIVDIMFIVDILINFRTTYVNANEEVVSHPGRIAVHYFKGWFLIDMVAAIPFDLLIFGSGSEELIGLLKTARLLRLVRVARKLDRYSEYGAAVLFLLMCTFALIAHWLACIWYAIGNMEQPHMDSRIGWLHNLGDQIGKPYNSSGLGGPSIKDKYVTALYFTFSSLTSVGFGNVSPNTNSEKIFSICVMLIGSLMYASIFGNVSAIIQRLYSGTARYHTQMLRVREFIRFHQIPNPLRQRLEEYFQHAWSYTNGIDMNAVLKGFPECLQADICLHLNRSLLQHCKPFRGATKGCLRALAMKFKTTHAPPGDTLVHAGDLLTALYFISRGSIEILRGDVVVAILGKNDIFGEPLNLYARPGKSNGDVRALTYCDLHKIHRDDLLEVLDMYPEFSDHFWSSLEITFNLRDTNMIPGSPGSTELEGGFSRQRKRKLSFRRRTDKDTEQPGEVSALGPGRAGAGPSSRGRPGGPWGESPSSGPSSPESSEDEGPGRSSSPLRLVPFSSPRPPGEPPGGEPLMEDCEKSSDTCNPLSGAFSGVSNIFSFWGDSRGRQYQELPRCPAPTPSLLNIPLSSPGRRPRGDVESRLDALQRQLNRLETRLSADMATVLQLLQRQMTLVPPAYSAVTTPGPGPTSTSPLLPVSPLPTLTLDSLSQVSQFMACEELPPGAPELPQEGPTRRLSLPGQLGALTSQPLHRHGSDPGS

Row | Structure (SMILES) | hERG current change (%, negative = inhibition) at 10uM
1 | COc1ccc2c(CC(=O)NC(Cc3ccc(Cl)cc3)C(=O)O)cc(=O)oc2c1C (stereo not shown) | 3.13%
2 | CC1(C)OCC(COC(=O)Nc2cccnc2)([N+](=O)[O-])CO1 | 23.8%
3 | COc1ccc(S(=O)(=O)Cc2ccc(C(=O)NCc3ccccc3)o2)cc1 | -14.3%
4 | C/C(CC(=O)Nc1ccc(Cl)cc1Cl)=N\NC(=O)C(=O)NCCO | 6.64%
5 | COc1ccc2sc(C)nc2c1NC(C)=O | 9.21%
6 | CSCCC(NC(=O)COc1ccccc1)C(=O)OCc1ccc([N+](=O)[O-])cc1 (stereo not shown) | -70.8%
7 | O=C(CSc1ccc2nnc(-c3ccccn3)n2n1)Nc1ccc(F)cc1 | -48.2%
8 | Cc1cc(Br)ccc1NC(=O)CN(C)C(=O)COc1cccc2c1OC(C)(C)C2 | -8.15%
9 | Cn1c(=O)c2c(nc(-n3ccnc3)n2Cc2ccc([N+](=O)[O-])cc2)n(C)c1=O | -43.7%
10 | COc1cccc(N2CCN(C(=O)c3ccc(=O)oc3)CC2C)c1 (stereo not shown) | -59.7%
11 | COc1ccc(C(=O)NC2CCC(O)CC2)cc1S(=O)(=O)NCc1ccc(Cl)cc1 (stereo not shown) | -6.07%
12 | COc1ccc(S(=O)(=O)N2CCCCCC2)cc1NC(=O)CN1C(=O)NC(C)(c2ccc(C)cc2)C1=O (stereo not shown) | -12.8%
13 | CC1=C(C(=O)OC(C)C)C(c2ccccc2)NC(=S)N1C (stereo not shown) | 2.43%
14 | COCc1ccc(CN2CCCCC2C(=O)Nc2ccc(Oc3ccccc3)nc2)o1 (stereo not shown) | -0.373%
15 | Cc1ccc(NC(=S)N2CCC(NC(=O)c3cccc(F)c3)CC2)cc1 | -24.9%
16 | CCCCCc1n[nH]c2c1CCCC2 | 15.6%
17 | COc1ccc(C(=O)Nc2nc3ccccc3[nH]2)cc1OC | -6.47%
18 | COc1ccc(-c2cc(C)no2)cc1S(=O)(=O)N1CCCN(Cc2ccc(F)cc2)C1 | -16.9%
19 | COc1cc(C=O)ccc1OCC(=O)N1CCOCC1 | 2.65%
20 | CC(C)NC(=O)CN1C(=O)NC(CCc2ccccc2)C1=O (stereo not shown) | 5.75%

Row | Structure (SMILES) | hERG current change (%, negative = inhibition) at 10uM
21 | CC(=O)N(Cc1ccccc1)c1ccccc1C(=O)O | 13.1%
22 | COc1ccc(CNC(=O)C2CCN(c3nccs3)CC2)cc1 | -31.8%
23 | Cc1ccc(C(=O)N(C)CCOc2ccccc2)cc1S(=O)(=O)N1CCCCC1 | -51.4%
24 | CN(C)CCn1c2c(c(SCC(=O)N3CCc4ccccc43)nc1=O)CCCC2 | -44.7%
25 | CCOC(=O)c1sc(NC(=O)C(CC)Sc2nnc3c4ccccc4n(CC)c3n2)nc1C (stereo not shown) | -59.4%
26 | Cc1nc2c3ccccc3nc(NNC(=O)CCC(=O)N3CCN(c4ccccc4F)CC3)n2n1 | -40.3%
27 | Cc1cc(OC(C)C(=O)NC2CCN(Cc3ccccc3)CC2)c2c(C)cc(=O)oc2c1 (stereo not shown) | -15.2%
28 | CCN(CC)S(=O)(=O)c1ccc(NS(=O)(=O)c2cccc(C)c2)cc1 | -20.4%
29 | Cc1ccc(C)c(NC(=S)NC(C)C(c2cccs2)N2CCOCC2)c1 (stereo not shown) | 8.4%
30 | Cc1cccc(OCC(=O)N2CCOCC2)c1 | 15.5%
31 | CC(C)(O)C#Cc1ccc(C(=O)N2CCN(c3ccc(Cl)cc3)CC2)cc1 | -9.19%
32 | O=C(c1ccc2snnc2c1)N1CCSCC1 | 4.21%
33 | CCCn1c(=O)c2c(nc3n2CCN3Cc2ccco2)n(C)c1=O | -5.94%
34 | CCOC(=O)C1(CCc2ccccc2)CCN(Cc2c(O)cccc2OC)CC1 | -95.1%
35 | Cc1ccc(S(=O)(=O)c2cc3c(=O)n4ccccc4nc3n(Cc3ccco3)c2=N)cc1C | -4.4%
36 | Nc1c(C(=O)NCCc2ccccc2)c2nc3ccccc3nc2n1CCN1CCOCC1 | -3.49%
37 | Cc1ccc(NC(=O)CSc2nnc([C@H](C)NC(=O)OC(C)(C)C)o2)c(C)c1 | -6.67%
38 | COC(=O)c1ccc(/C=N/N2CCN(Cc3ccccc3Cl)CC2)cc1 | 5.88%
39 | Cc1c(C)n(-c2ccccc2)c2ncnc(NCCN(C)C)c12 | -4.04%
40 | NC(=O)COC(=O)CC(c1ccccc1)c1ccccc1 | 4.16%

Row | Structure (SMILES) | hERG current change (%, negative = inhibition) at 10uM
41 | CC1CCCCN1CC(=O)NC(c1ccccc1)c1ccccc1.O=C(O)C(=O)O (stereo not shown) | -65.8%
42 | COc1ccc(C(NC(N)=O)c2ccccc2)cc1 (stereo not shown) | 10.3%
43 | COC(=O)C1=C(COc2ccccc2)NC(=O)NC1c1ccc(Br)cc1 (stereo not shown) | 0.599%
44 | CCCCN(C)C(=O)C1CCN(Cc2ccccn2)CC1.O=C(O)C(=O)O | -4.27%
45 | COc1ccc(CC(=O)Nc2sc3c(c2C(N)=O)CCCC3)cc1 | -1.39%
46 | O=C(NCc1ccco1)C1CCN(C(=O)c2ccc([N+](=O)[O-])cc2)CC1 | -53%
47 | CSc1cccc(CN2CCCC(C(=O)Nc3cccc(-n4cccn4)c3)C2)c1 (stereo not shown) | -28.6%
48 | CCOC(=O)c1c(NC(=O)COC(=O)Cn2cnc3ccccc32)sc2c1CCC(C)C2 (stereo not shown) | -3.78%
49 | CCOC(=O)N1CCN(C(=O)c2sc3nc(-c4ccc(F)cc4)cn3c2C)CC1 | -62.1%
50 | O=S(=O)(Nc1ccccc1)c1ccc2c(c1)CCO2 | 11%
51 | Cc1cc(OCC(=O)NCc2ccncc2)c2c3c(c(=O)oc2c1)CCCC3 | -62.2%
52 | COc1ccc(N/C=C(\C#N)S(=O)(=O)c2ccc(Cl)cc2)c(OC)c1 | -8.9%
53 | COc1ccc(F)c(CN2CCN(CCc3ccccc3)C(CCO)C2)c1 (stereo not shown) | -55.9%
54 | CCCN1C2CCCC1CC(NC(=O)Nc1cccc(C(C)=O)c1)C2 (stereo not shown) | -5.62%
55 | Cc1cc(S(=O)(=O)NCC(C)C)ccc1OCC(=O)NCc1ccco1 | -73.4%
56 | CCCNC(=O)C1CCN(S(=O)(=O)c2cccs2)CC1 | 28.1%
57 | CC1CCN(CCCOc2ccc(Cl)cc2Br)CC1 | -76.3%
58 | COc1cccc(-c2nn(C)c3sc(C(=O)NCCCN(C)Cc4ccccc4)cc23)c1 | -52.2%
